Source: PubChem BioAssay (NCATS)
Records with an inconclusive call do not appear. Activity calls are given as the source filed them. The call rests on the fitted dose curve; in most records, active means well fitted curve in the direction sought with a large enough effect; inconclusive means small, poorly fitted or top-dose-only effect, or another doubt; inactive means no such curve, though single readings can be large; an effect the other way counts as inactive or inconclusive.

How the values were obtained:
[1] = biological target: Glutathione peroxidase 1 (Homo sapiens) (UniProt P07203); assay: Primary qHTS Assay for Inhibitors of Recombinant Selenoprotein Glutathione Peroxidase 1 (GPX1) (AID 1845191); conditions: recombinant GPX1, GR-coupled NADPH fluorescence, 15 min; series mostly up to 48.8 µM; further: nearly all actives have a fitted effect of over 65% in size
Procedure, shortened: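 NADPH consumption tracked by fluorescence at 340/450 nm between t=0 and t=15 min, room temperature. Final mix: 10 nM GPX1, 100 nM glutathione reductase, 1 mM GSH, 0.5 mM NADPH, 0.5 mM cumene hydroperoxide, 0.01% BSA; 30 min compound–enzyme preincubation.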

[2] = biological target: Phospholipid hydroperoxide glutathione peroxidase GPX4 (Homo sapiens) (UniProt P36969); assay: Primary qHTS Assay for Inhibitors of Recombinant Selenoprotein Glutathione Peroxidase 4 (GPX4) (AID 1845192); conditions: recombinant GPX4, GR-coupled NADPH fluorescence, 15 min; series mostly up to 50 µM; further: nearly all actives have a fitted effect of over 65% in size
Procedure, shortened: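 NADPH consumption followed by fluorescence at 340/450 nm, t=0 and after 15 min at room temperature. Reaction started with cumene hydroperoxide (0.5 mM final) after 30 min compound–GPX4 preincubation; final 200 nM GPX4, 100 nM GR, 1 mM GSH, 0.5 mM NADPH.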

[3] = biological target: Luciferin 4-monooxygenase (Photinus pyralis) (UniProt P08659); assay: Primary firefly luciferase (FLuc) qHTS assay for identification of artifact compounds. (AID 1845220); conditions: purified firefly luciferase, luminescence, 5 min; series mostly up to 54.1 µM; further: nearly all actives have a fitted effect of over 60% in size
Procedure, shortened: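 Cell-free, 1536-well qHTS. Buffer pH 7.6 with 0.01% Tween-20 and 0.05% BSA; 10 uM D-luciferin, 10 uM ATP; 10 nM P. pyralis luciferase; luminescence after 5 min.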

[4] = Primary fluorescence-based thiol-reactive (MSTI) qHTS assay for identification of artifact compounds. (AID 1845221); conditions: MSTI thiol-reactivity probe, 1 h; series mostly up to 53.8 µM; further: nearly all actives have a fitted effect of over 65% in size; further: potency means the concentration at half of the fitted maximal effect
Procedure, shortened: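 qHTS titration of compound; 4 uM MSTI, PBS pH 7.4, 2% DMSO; 1 h RT, dark; fluorescence 525/598 nm; normalized to Acetyl-MSTI and MSTI; 4-parameter Hill fit.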

[5] = system: Nanoluciferase (engineered Oplophorus gracilirostris luciferase); assay: Primary Nanoluciferase (NLuc) qHTS assay for identification of artifact compounds. (AID 1845222); conditions: NLuc-conditioned medium, Nano-Glo luminescence, 5 min; series mostly up to 54.1 µM
Procedure, shortened: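 Compounds are pinned into diluted (1:55) conditioned medium of NLuc-expressing S16 cells and held 15 min at room temperature protected from light. Nano-Glo substrate follows, and luminescence is read 5 min later.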

[6] = Primary redox qHTS assay for identification of artifact compounds. (AID 1845223); conditions: Amplex Red/HRP redox cycling with DTT, fluorescence; series mostly up to 53.8 µM; further: potency means the concentration at half of the fitted maximal effect
Procedure, shortened: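 Redox-cycling detection via DTT (250 uM final) oxidation coupled to Amplex Red (25 uM)/HRP (250 mU/mL) in HBSS. 15 min preincubation plus 30 min after DTT, room temperature. Ex/Em 525/598 nm; 4-parameter Hill fit against DMSO and 10 uM DA3003.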

Measured: Potency

Phospholipid hydroperoxide glutathione peroxidase GPX4 (Homo sapiens), sequence (P36969 whole entry, looked up): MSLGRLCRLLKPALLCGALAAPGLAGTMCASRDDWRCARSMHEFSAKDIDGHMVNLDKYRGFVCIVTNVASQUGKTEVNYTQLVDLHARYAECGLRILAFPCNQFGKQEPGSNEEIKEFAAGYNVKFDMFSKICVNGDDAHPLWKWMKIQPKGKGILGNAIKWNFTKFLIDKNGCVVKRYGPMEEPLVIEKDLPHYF
Glutathione peroxidase 1 (Homo sapiens), sequence (P07203 whole entry, looked up): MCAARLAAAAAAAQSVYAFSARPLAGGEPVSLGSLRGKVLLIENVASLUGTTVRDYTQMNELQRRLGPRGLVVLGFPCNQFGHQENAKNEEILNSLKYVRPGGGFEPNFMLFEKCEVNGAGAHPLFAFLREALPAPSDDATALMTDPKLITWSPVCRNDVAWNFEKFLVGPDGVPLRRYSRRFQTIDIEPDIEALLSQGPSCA

COc1ccc(C(=O)C2CCN(CC(=O)N(Cc3nc4c(c(=O)[nH]3)COCC4)CC3CC3)CC2)cc1
not listed: [6]
inactive: all other assays above

CO[C@H]1C[C@@H]2CC[C@@H](C)[C@@](O)(O2)C(=O)C(=O)N2CCCC[C@H]2C(=O)O[C@H]([C@H](C)C[C@@H]2CC[C@H](n3cnnn3)[C@H](OC)C2)CC(=O)[C@H](C)/C=C(\C)[C@@H](O)[C@@H](OC)C(=O)[C@H](C)C[C@H](C)/C=C/C=C/C=C/1C
not listed: [6]
inactive: all other assays above

O=S(=O)(NC1CCC(c2cc(F)ccc2F)(S(=O)(=O)c2ccc(Cl)cc2)CC1)C(F)(F)F (centres undefined)
inactive: all assays above

CCNCc1nc2c(N)nc3ccccc3c2n1CC(C)(C)O
inactive: all assays above

C[C@H](C(=O)NC1CCCC1)N(C(=O)Cn1nnc(-c2ccc3c(c2)OCO3)n1)C1CCCCC1
inactive: all assays above

CNC(=O)c1ccccc1Nc1cc(Nc2ccc(N3CCOCC3)cc2OC)ncc1C(F)(F)F
active: [4] 1.5 µM
not listed: [6]
inactive: all other assays above

O=C(Nc1ccccc1-c1cn2c(CN3CCNCC3)csc2n1)c1ccc2ccccc2n1
inactive: all assays above

COc1ccc(-c2nc(-c3ccc(-c4cccc(Cl)c4)o3)[nH]c2-c2ccc(OC)cc2)cc1
active: [4] 4.23 µM
inactive: all other assays above

CCC(C)C(=O)O[C@H]1CCC=C2C=C[C@H](C)[C@H](CC[C@@H](O)C[C@@H](O)CC(=O)O)[C@H]21 (some centres undefined)
not listed: [6]
inactive: all other assays above

CC(=O)OC1C(O)CC2(C)C(CCC(C)C23Cc2c(O)cc(CO)c(C=O)c2O3)C1(C)C (centres undefined)
not listed: [6]
inactive: all other assays above

CC(=O)OC1/C(C)=C/C(=O)C(OC(C)=O)C(C)(C)/C=C/C(C)C(=O)C2(OC(C)=O)CC(C)C(OC(=O)c3ccccc3)C12 (centres undefined)
not listed: [6]
inactive: all other assays above

C[C@H]1C(=O)N2c3ccccc3[C@@]3(O)C[C@@H]4C(=O)N[C@](C)(c5nc6ccccc6c(=O)n54)N1[C@@H]23
not listed: [6]
inactive: all other assays above

Cc1cc(N2CCN([C@@H]3CN[C@H](C(=O)N4CCSC4)C3)CC2)n(-c2ccccc2)n1
inactive: all assays above

O=S(=O)(c1ccccc1)c1cnc2c(N3CCNCC3)cccc2c1
inactive: all assays above

CCOc1ccc(S(=O)(=O)n2c(C)nc3ccccc32)cc1
inactive: all assays above

CC(=O)O[C@@H]1C[C@@H](OC(C)=O)C(C)(C)/C=C/[C@H](C)[C@H](OC(C)=O)[C@@]2(O)C[C@H](C)[C@H](OC(=O)c3ccccc3)[C@@H]2/C=C/1C
inactive: all assays above

CCOCc1nc2c(N)nc3ccccc3c2n1CC(C)(C)O
inactive: all assays above

O=C(NCC(O)CO)c1ccncc1Nc1ccc(I)cc1F (centres undefined)
inactive: all assays above

CC(C)c1cc2c(c(O)c1O)[C@@]13CCCC(C)(C)[C@@H]1[C@H](OC3=O)C2=O
active: [4] 2.33 µM | [6] 16.5 µM
inactive: all other assays above

COC(=O)[C@H](O)[C@H]1C(C)(C)[C@H](OC(=O)C(C)C)[C@@]2(O)C(=O)[C@]1(C)C1CC[C@]3(C)C(CC(=O)O[C@H]3c3ccoc3)[C@]13O[C@@H]32 (some centres undefined)
inactive: all assays above

C=CC(=O)Nc1cccc(CN2C(=O)N(c3c(Cl)c(OC)cc(OC)c3Cl)Cc3cnc(NCCCCN(CC)CC)nc32)c1
inactive: all assays above

C/C1=C\CCC2=C[C@@H](OC2=O)c2c(C)coc2C1
active: [4] 11.9 µM
inactive: all other assays above

C=C1C(=O)O[C@H]2[C@H]1CC/C(C)=C/CC[C@@]1(C)O[C@@H]21
inactive: all assays above

CC1(C)CCCC2(C)C1CC(=O)C13CC(CCC12)C(O)(CO)C3 (centres undefined)
inactive: all assays above

O=c1[nH]ccc2cc(OC3CCNCC3)ccc12
inactive: all assays above

COC1/C=C/C(C)(O)C(SCC(N)C(=O)O)CC(=O)OC(C)C(C)CC/C=C/1C (centres undefined)
inactive: all assays above

CC(C)=CCC[C@](C)(O[C@@H]1O[C@H](CO)[C@@H](O)[C@H](O)[C@H]1O)[C@H]1CC[C@]2(C)[C@@H]1[C@H](O)CC1[C@@]3(C)CC[C@H](O)C(C)(C)C3[C@@H](O[C@@H]3O[C@H](CO)[C@@H](O)[C@H](O)[C@H]3O)C[C@]12C (some centres undefined)
inactive: all assays above

C=C1CC[C@@H]2[C@](C)(CO[C@@H]3O[C@H](CO)[C@@H](O)[C@H](O)[C@H]3O)[C@H](O)CC[C@@]2(C)[C@@H]1C/C=C1/C(=O)OC[C@H]1O
active: [4] 13 µM
inactive: all other assays above

CC(=O)c1cc(C(=O)N[C@@H](C)Cn2ccc(-c3ccc(C#N)c(Cl)c3)n2)[nH]n1
inactive: all assays above

CC(C)(C)NS(=O)(=O)c1cncc(-c2cc(F)c3nc(N)nn3c2)c1
inactive: all assays above

Nc1ncnc2c1ncn2CCNCCCCCO
inactive: all assays above
